Rows were chosen to be rich in hits. Some 1.7% of all compounds tested hit in one or more screens of this group.
CHT PAM: allosterically activates the human high affinity choline transporter. AID 488977. CHT-expressing cells, membrane potential dye, choline EC20; stronger effect = higher value; LV-AA mutant CHT in HEK293 cells. B-score at 10 µM. 310,000 compounds, 0.49% hits;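 active = initial fluorescence not abnormally high and integrated response B-score, plate-corrected, over 3 SD above library mean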
Target sequence (Q9GZV3 whole entry, looked up): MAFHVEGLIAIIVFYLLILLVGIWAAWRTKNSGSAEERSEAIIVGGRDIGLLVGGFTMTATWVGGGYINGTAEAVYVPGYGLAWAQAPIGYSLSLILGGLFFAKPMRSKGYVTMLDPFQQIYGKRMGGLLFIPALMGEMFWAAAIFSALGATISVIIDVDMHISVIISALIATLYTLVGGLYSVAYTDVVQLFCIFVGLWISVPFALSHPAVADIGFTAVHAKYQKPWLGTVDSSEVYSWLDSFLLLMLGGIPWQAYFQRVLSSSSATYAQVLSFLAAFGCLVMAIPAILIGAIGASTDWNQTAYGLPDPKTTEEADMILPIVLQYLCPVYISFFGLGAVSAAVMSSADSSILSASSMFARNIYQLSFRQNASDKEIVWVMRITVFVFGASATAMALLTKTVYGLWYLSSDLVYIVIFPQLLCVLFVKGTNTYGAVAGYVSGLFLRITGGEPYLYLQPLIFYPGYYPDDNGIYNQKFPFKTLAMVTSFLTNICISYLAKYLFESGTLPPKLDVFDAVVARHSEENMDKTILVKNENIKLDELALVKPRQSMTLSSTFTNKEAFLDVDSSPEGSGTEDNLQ
MIN6 prolif: inducers of beta-cell replication in MIN6 cells | MIN6 cells proliferation, ATPlite luminescence, 48 h; cells starved in 0.2% serum; 100% = growth in 10% serum | proliferation, % at 10 µM | 330,000 compounds, 0.29% hits | AID 2380;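 active = compounds whose signal lies at least 3.5 SD above the mean of all wells on their plate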
CHT block: inhibitors of human choline transporter CHT. CHT-expressing cells, membrane potential dye, choline response; stronger effect = lower value. B-score at 10 µM. 310,000 compounds, 0.86% hits. AID 488975;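 active = B-score over 3 SD under the library average, and starting fluorescence ratio not unusually high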;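 note: choline stimulus applied at its EC90 after an EC20 pre-addition; B-score computed on integrated fluorescence ratio after choline addition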
TAG inh: triacylglycerol accumulation inhibition. 230,000 compounds, 0.66% hits. H9c2 cells, Nile Red lipid (TAG) fluorescence; cells loaded with 200 µM oleic acid. inhibition, % at 12.5 µM. AID 651582;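 active = pattern-corrected inhibition of lipid staining of at least 50% with the nuclear-stain viability signal not falling by more than 50%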
CHT activ conf: human CHT activation, confirmatory screen; activation, % at 10 µM; shares compounds with CHT PAM; 2,500 compounds, 91% hits; AID 504833; CHT-expressing cells, membrane potential dye fluorescence (FDSS); % of choline EC20–EC90 response window; HEK293 expressing CHT LV-AA mutant; choline added at its EC20;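 active = primary screen active, with duplicate mean activation above negative control mean plus 3 SD, cut at about 11% in these data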
HEK293 MP dye: counter-screen for CHT activators: effect in parental HEK293 cells. shares compounds with CHT PAM. membrane potential dye fluorescence (FDSS); measured after EC20 choline addition. ratio readout change at 10 µM, hits read low. 2,500 compounds, 62% hits. AID 623908;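 active = duplicate-averaged ratio beyond 3 SD from buffer wells, up or down, though filed actives are nearly all decreases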
H9c2 TAG conf: triacylglycerol accumulation inhibition, confirmation; shares compounds with TAG inh; H9c2 lipid accumulation, Nile Red fluorescence; cells loaded with 200 µM oleic acid; inhibition, % at 12.5 µM; 990 compounds, 71% hits; AID 651629;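 active = mean inhibition across replicates of 40% or more; inactive = mean inhibition below 40%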
Of the large screens only hits and unclear results are named; the others gave an inactive call (follow-up assays come after a bar, where shown).

COc1ccc2[nH]c(C)c(CCNCc3cn(C)c4ccccc34)c2c1	TAG inh 55.6 (no result: CHT PAM, CHT block) | H9c2 TAG conf 46.1
Cc1ccc(-c2nc(N(C)C3CCN(C)CC3)c3ccccc3n2)cc1	none (no result: TAG inh) | CHT activ conf 36.6 | HEK293 MP dye -68.3
COc1ccc(C(CC(=O)c2ccc3c(c2)OCO3)c2c(O)c3ccccc3oc2=O)cc1OC (centres undefined)	none (no result: CHT PAM, MIN6 prolif, CHT block)
CCCC(=O)c1ccc(CP(=O)(OCC)OCC)o1	none
CN1CCN(c2c(F)cc([N+](=O)[O-])c(N)c2Br)CC1	CHT PAM 6.65 | CHT activ conf 45.9 | HEK293 MP dye -48.9
CN1CSC(=S)N(C)C1	TAG inh 64.5 | H9c2 TAG conf 64.2
COc1ccc2c(c1O)-c1c(OC)c(OC)cc3c1[C@H](C2)N(C)CC3	CHT PAM 8.42 | CHT activ conf 56.4 | HEK293 MP dye -66.1
COc1ccc(Cl)cc1C(=O)C1CCCN(Cc2cnc(C)s2)C1 (centres undefined)	none
CCOC(=O)c1ccc2c(c1)n(Cc1ccccc1)c(C)[n+]2CC	CHT PAM 8.06 | CHT activ conf 46.8 | HEK293 MP dye -50.9
COc1ccc2c(c1OC)CN1CCc3cc4c(cc3[C@H]1C2)OCO4	none (no result: CHT PAM, CHT block)
CCOc1ccc(-n2c(O)c(N=Nc3ccc([N+](=O)[O-])cc3)c(=O)[nH]c2=O)cc1	none
CC(=O)c1ccc(NC(=O)N2C[C@H]3C[C@@H](C2)c2cccc(=O)n2C3)cc1	none (no result: TAG inh)
O=C1CC2OCC=C3CN4CCC56c7cc([N+](=O)[O-])ccc7N1C5C2C3CC46 (centres undefined)	none (no result: TAG inh) | CHT activ conf 50.5 | HEK293 MP dye -50.2
COc1c2c(cc3c1OCO3)CC[N+](C)=C2	CHT PAM 9.22 (no result: TAG inh) | CHT activ conf 57.5 | HEK293 MP dye -60.4
O=[N+]([O-])c1ccc(N2CCCC2)c2ncccc12	none
COC(=O)C1=C(c2cccc(OCc3ccccc3)c2)C[C@@H]2CC[C@H]1N2C(=O)NCc1cccc(C(F)(F)F)c1	none (no result: CHT PAM, CHT block)
COC(=O)C1=C(c2ccc(-c3ccccc3)c(F)c2)C[C@@H]2CC[C@H]1N2C(=O)NCCOc1ccccc1	none (no result: CHT PAM, CHT block)
CNC(=S)N(C)CCc1cc2c(c(OC)c1C=C1C(=O)NC(=O)NC1=O)OCO2	CHT PAM 7.31 | CHT activ conf 51.3 | HEK293 MP dye -55.8
CN1CCN(C(=O)COc2ccc(Oc3ccccc3)cc2)CC1	none
COC(=O)C1=C(c2cccc(OCc3ccccc3)c2)C[C@@H]2CC[C@H]1N2C(=O)NCc1cc(C)oc1C(F)(F)F	none (no result: CHT PAM, CHT block)
Cc1cccc(NP(=O)(Oc2ccccc2)Oc2ccccc2)c1C	none (no result: TAG inh)
Clc1cc(Cl)cc(NC2=NCCS2)c1	none
CN1CCN(C(=O)O[C@H]2c3nccnc3C(=O)N2c2ccc(Cl)cn2)CC1	CHT PAM 6.87 (no result: TAG inh) | CHT activ conf 83.8 | HEK293 MP dye -44.3
COC(=O)C1=C(c2cccc(OC)c2OC)C[C@@H]2CC[C@H]1N2C(=O)NCc1cccc2ccccc12	none
C[C@H](NC(=O)N1C[C@H]2C[C@@H](C1)c1cccc(=O)n1C2)C(=O)Nc1ccccc1F	none (no result: TAG inh)
Nc1c([N+](=O)[O-])cc(F)c(N2CCNCC2)c1Br	none (no result: TAG inh) | CHT activ conf 43.0 | HEK293 MP dye -55.3
COc1ccc(-n2c(/C=C/c3ccc(O)c(O)c3)nc3ccccc3c2=O)cc1	none (no result: TAG inh)
Cn1c(=O)n(C)c2cc([N+](=O)[O-])c(N3CCNCC3)cc21	CHT PAM 9.69 | CHT activ conf inactive | HEK293 MP dye inactive
COc1cc(/C=C/c2nc3ccccc3c(=O)n2-c2ccc(O)cc2)ccc1O	none (no result: TAG inh) | CHT activ conf 18.0 | HEK293 MP dye inactive
CC[n+]1c(SC)ccc2cc(OC)ccc21	none (no result: TAG inh) | CHT activ conf 63.6 | HEK293 MP dye -58.9
COc1ccc(C2=CC(c3ccc4c(c3)OCO4)c3c(c4ccccc4oc3=O)O2)cc1OC (centres undefined)	TAG inh 60.7 (no result: CHT PAM, MIN6 prolif, CHT block) | H9c2 TAG conf 60.5
C[C@@H]1CN([C@@H](C)CO)C(=O)CCCn2nncc2CO[C@H]1CN(C)C(=O)Oc1cccc2ccccc12	none (no result: CHT PAM, MIN6 prolif, CHT block)
Cc1cc(N2CCNCC2)nc2ccccc12	CHT PAM 7.52 | CHT activ conf 59.5 | HEK293 MP dye -65.3
C[n+]1c(-c2ccccc2)cc(CCCCc2cc(-c3ccccc3)[n+](C)c(-c3ccccc3)c2)cc1-c1ccccc1	CHT PAM 6.81 | CHT activ conf 49.7 | HEK293 MP dye -63.7
O=C(NCCCN1CC1)Nc1cccc2ccccc12	none (no result: CHT PAM, MIN6 prolif, CHT block)
COc1ccc2[nH]c3c(c2c1)CCN=C3C	CHT PAM 7.11 | CHT activ conf 46.8 | HEK293 MP dye -45.5
C=C1C2C[C@@]3([C@@H]1O)[C@@H](C[C@@H]2O)[C@@]12C4[C@@H]3C[C@@H]1[C@@](C)(CC[C@@H]2O)CN4CC	none
COC(=O)C1=C(c2ccc(F)cc2F)C[C@@H]2CC[C@H]1N2C(=O)NCCCOC(C)C	none (no result: CHT PAM, CHT block)
Clc1cccc(N2CCNCC2)n1	none
CC(ON1CC1(C(F)(F)F)C(F)(F)F)(C(N)=O)C(N)=O (centres undefined)	none (no result: TAG inh)
CC1CN(c2ccc([N+](=O)[O-])c3cccnc23)CC(C)N1 (centres undefined)	none | CHT activ conf 47.9 | HEK293 MP dye -83.6
C1=NCCCN2CCCCC12 (centres undefined)	none (no result: CHT PAM, MIN6 prolif, CHT block)
COc1ccc(-c2cc(-c3ccccc3)[n+](C)c(-c3ccccc3)c2)cc1	none | CHT activ conf 34.9 | HEK293 MP dye inactive
O=C(CNC(=O)c1cccc(Cl)c1)Nc1ccc(Br)cc1C(=O)c1ccccc1	CHT PAM 7.73 (no result: TAG inh) | CHT activ conf 20.1 | HEK293 MP dye inactive
O=C(c1ccco1)c1cn(Cc2ccc(Cl)cc2)c2ccccc12	none | CHT activ conf 18.3 | HEK293 MP dye inactive
COc1ccc2[nH]cc(CCN)c2c1	none (no result: TAG inh)
CC(=O)c1cn(Cc2ccc(F)cc2)c2ccccc12	none (no result: TAG inh)
Cc1ccccc1NP(=O)(Oc1ccccc1F)Oc1ccccc1F	CHT PAM 6.29 (no result: TAG inh) | CHT activ conf 9.9 | HEK293 MP dye inactive
C1CN(P2(N3CC3)=NP(N3CC3)(N3CC3)=NP(N3CC3)(N3CC3)=N2)CCO1 (centres undefined)	none (no result: CHT PAM, MIN6 prolif, CHT block)
COc1cc2c(cc1OC)-c1c(OC)c(OC)cc3c1[C@H](C2)N(C)CC3	CHT PAM 7.64 | CHT activ conf 43.6 | HEK293 MP dye -72.8
COc1ccc(C2NCc3ccc4c(c3-n3cccc32)OCO4)cc1O (centres undefined)	CHT PAM 11.2 (no result: TAG inh) | CHT activ conf 16.2 | HEK293 MP dye inactive
COc1ccc(-n2c(SCCN(C)C)nc3ccccc3c2=O)cc1	none | CHT activ conf 36.5 | HEK293 MP dye -42.3
